According to PubChem BioAssay (Tox21):
A number with no mark means an inactive call. Records with an inconclusive call do not appear. Where a call stands in place of a potency, no number is given. Activity calls are given as the source filed them. Unless noted, calls follow the shape of the dose curve; as a rule, active = well fitted curve in the direction sought with a large enough effect in the repeat runs; inconclusive = weak or mixed curves; inactive = no such curve, though single readings can be large; an effect the other way counts as inactive or inconclusive.

Tests used:
[1] = qHTS assay to identify small molecule agonists of the estrogen receptor alpha (ER-alpha) signaling pathway in the presence of an antagonist - cell viability counter screen (AID 1259386);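 also: cells exposed to compounds for 22 h at 37 °C before the viability read; nearly all actives have a fitted effect of over 30% in size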; also: potency is read from the fitted curve at half-maximal effect
How it was run: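 Steps: 5-day stripped-FBS culture; seed and incubate 24hr; add ICI-182,780 (10.0nM final); pin 15-point compound titration; incubate 22hr at 37C; add CellTiter-Fluor at 21hr; read fluorescence.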

[2] = qHTS assay to identify small molecule antagonists of the TGF-beta/Smad signaling pathway - cell viability counter screen (AID 1346824); also: nearly all actives have a fitted effect of over 50% in size
How it was run: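 SBE-bla HEK 293T cells, incubated overnight, then compound plus 0.25 ng/mL TGF-beta1 (stock added) for 5 hr at 37 C. Viability was read in the same wells by CellTiter-Glo luminescence after 30 min at room temperature.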

[3] = qHTS assay to identify small molecule agonists of the TGF-beta/Smad signaling pathway - cell viability counter screen (AID 1346829); also: top concentration of the series differs between compounds; nearly all actives have a fitted effect of over 45% in size
How it was run: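 CellTiter-Glo luminescence readout; SBE-bla HEK 293T cells, overnight plating, compound 5 hr at 37 C/5% CO2, then bla substrate 2 hr RT, then CellTiter-Glo 30 min RT.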

[4] = qHTS assay to identify small molecule agonists of the TGF-beta/Smad signaling pathway (AID 1346859; active = well fitted activation curve with a large enough effect in the signal ratio in the repeat runs, not every such curve was filed as active; the % refers to the signal ratio; also: series mostly up to about 77 µM)
How it was run: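 SBE-bla HEK293T cells plated overnight, then compound exposure for 5 h at 37 C. Beta-lactamase reporter read with LiveBLAzer B/G FRET substrate after 2 h at room temperature, fluorescence at 405 nm excitation, 460/530 nm emission.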

[5] = target: Thyrotropin-releasing hormone receptor (Homo sapiens) (UniProt P34981); assay: qHTS assay to identify small molecule antagonists of the thyrotropin-releasing hormone receptor (TRHR) signaling pathway (AID 1346877; active = well fitted inhibition curve with a large enough effect in the repeat runs, not every such curve was filed as active; also: series mostly up to about 51 µM)
Chain of Thyrotropin-releasing hormone receptor (Homo sapiens) (P34981 whole entry, looked up): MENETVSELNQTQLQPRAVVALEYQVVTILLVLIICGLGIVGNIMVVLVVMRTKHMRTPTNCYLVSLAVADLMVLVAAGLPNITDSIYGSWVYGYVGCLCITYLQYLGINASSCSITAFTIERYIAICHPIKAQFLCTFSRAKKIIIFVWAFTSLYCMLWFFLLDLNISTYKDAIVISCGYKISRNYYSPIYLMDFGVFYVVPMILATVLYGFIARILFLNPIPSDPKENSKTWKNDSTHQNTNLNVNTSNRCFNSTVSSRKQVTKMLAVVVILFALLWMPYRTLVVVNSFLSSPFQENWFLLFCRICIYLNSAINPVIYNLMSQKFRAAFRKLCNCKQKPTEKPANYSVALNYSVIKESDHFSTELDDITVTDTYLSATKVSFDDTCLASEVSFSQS
How it was run: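 Human TRHR in HEK293 cells; inhibition of the intracellular calcium rise triggered by 1 nM TRH was followed by fluorescence over 3 min. Compounds were run at 15 concentrations, three replicates each.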

[6] = target: Thyrotropin-releasing hormone receptor (Homo sapiens) (UniProt P34981); assay: qHTS assay to identify small molecule agonists of the thyrotropin-releasing hormone receptor (TRHR) signaling pathway (AID 1346891; calls by dose curve; also: series mostly up to about 58 µM)
How it was run: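 HEK293 cells expressing TRHR plated 18 h at 37 C/5% CO2, calcium dye-loaded 2 h at 37 C, then compound added (agonist mode); kinetic calcium fluorescence read 3 min at 1 s intervals; 15 concentrations in triplicate.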

[7] = Human pregnane X receptor (PXR) small molecule agonists, qHTS cell viability counter screen (AID 1346977); also: nearly all actives have a fitted effect of over 50% in size; also: potency is read from the fitted curve at half-maximal effect
How it was run: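 PXR-Luc HepG2 cells (2,000/well, 5% charcoal-stripped FBS) preincubated 5 hr, then exposed to compounds 24 hr at 37 C. Viability read in the same wells by CellTiter-Fluor fluorescence, reagent added at 23 hr, 1 hr incubation.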

[8] = Caspase-3/7 induction in CHO-K1 cells by small molecules, qHTS assay (AID 1346980); also: nearly all actives have a fitted effect of over 15% in size
How it was run: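 Wild-type CHO-K1 cells exposed to compounds for 17hr at 37 C, 5% CO2. Caspase-3/7 activity then measured by Caspase-Glo 3/7 luminescence after 30min at room temperature.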

[9] = Caspase-3/7 induction in HepG2 cells by small molecules, qHTS cell viability counter screen (AID 1346981); also: series mostly up to about 92 µM; nearly all actives have a fitted effect of over 30% in size
How it was run: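 The parent HepG2 line is plated at 2,000 cells per well and rested 5 hr before compound pinning from DMSO stocks. Following a 16-hr treatment at 37 C, a fluorogenic live-cell substrate (CellTiter-Fluor) reports viability after 1 hr.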

[10] = target: Nuclear receptor subfamily 1 group I member 2 (Homo sapiens) (UniProt O75469); assay: Human pregnane X receptor (PXR) small molecule agonists, qHTS assay (AID 1346982); also: nearly all actives have a fitted effect of over 35% in size; also: potency is read from the fitted curve at half-maximal effect
Chain of Nuclear receptor subfamily 1 group I member 2 (Homo sapiens) (O75469 whole entry, looked up): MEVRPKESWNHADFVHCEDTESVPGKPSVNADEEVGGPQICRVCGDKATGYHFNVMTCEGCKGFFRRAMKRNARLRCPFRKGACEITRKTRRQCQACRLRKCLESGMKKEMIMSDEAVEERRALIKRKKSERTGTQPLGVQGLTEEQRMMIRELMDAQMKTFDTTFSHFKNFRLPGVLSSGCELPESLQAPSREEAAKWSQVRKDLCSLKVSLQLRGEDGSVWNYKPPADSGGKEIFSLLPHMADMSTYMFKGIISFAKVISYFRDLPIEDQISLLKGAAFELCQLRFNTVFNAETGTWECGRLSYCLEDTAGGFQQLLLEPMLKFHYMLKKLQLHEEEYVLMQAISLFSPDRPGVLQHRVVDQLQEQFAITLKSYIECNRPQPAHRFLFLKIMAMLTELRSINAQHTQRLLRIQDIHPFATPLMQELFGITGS
How it was run: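 After plating in 5% charcoal-stripped FBS and a 5 hr rest, PXR-Luc HepG2 cells received compounds in DMSO. Following 24 hr at 37 C, ONE-Glo was added and light output read.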

[11] = target: Nuclear receptor subfamily 1 group I member 2 (Rattus norvegicus) (UniProt Q9R1A7); assay: Rat pregnane X receptor (rPXR) activation by small molecules, qHTS assay (AID 1346983); details: rPXR luciferase reporter cells, One-Glo luminescence, 24 h; max activation: hits give high values; also: nearly all actives have a fitted effect of over 20% in size
Chain of Nuclear receptor subfamily 1 group I member 2 (Rattus norvegicus) (Q9R1A7 whole entry, looked up): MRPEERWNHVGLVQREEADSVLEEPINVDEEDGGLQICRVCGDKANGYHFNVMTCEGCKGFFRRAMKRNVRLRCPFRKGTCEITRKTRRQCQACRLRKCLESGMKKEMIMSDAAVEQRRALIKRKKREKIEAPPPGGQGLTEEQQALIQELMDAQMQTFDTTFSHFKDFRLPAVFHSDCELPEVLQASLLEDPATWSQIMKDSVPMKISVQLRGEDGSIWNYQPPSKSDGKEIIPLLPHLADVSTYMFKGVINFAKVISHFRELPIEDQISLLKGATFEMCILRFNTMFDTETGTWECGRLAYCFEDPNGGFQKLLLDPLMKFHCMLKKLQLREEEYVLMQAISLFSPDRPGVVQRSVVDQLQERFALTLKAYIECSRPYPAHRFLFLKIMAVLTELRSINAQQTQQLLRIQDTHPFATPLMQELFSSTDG
How it was run: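 Cell-based rPXR activation assay: rPXR cells, 2,000 per well, rested 5hr at 37 C, then exposed to compounds in DMSO for 24 hr at 37 C. Luciferase activity read by One-Glo luminescence after 30 min at room temperature.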

[12] = target: Nuclear receptor subfamily 1 group I member 2 (Homo sapiens) (UniProt O75469); assay: CYP3A4 induction through human pregnane X receptor (PXR) by small molecules, qHTS assay (AID 1346984); also: nearly all actives have a fitted effect of over 40% in size; also: potency is read from the fitted curve at half-maximal effect
How it was run: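 Human PXR activation is tracked via CYP3A4 promoter-luciferase in DPX-2 (HepG2) cells. Compounds treat cells for 24hr at 37C, and luminescence is read after One-Glo.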

[13] = target: Nuclear receptor subfamily 1 group I member 2 (Homo sapiens) (UniProt O75469); assay: Human pregnane X receptor (PXR) activation by small molecules, qHTS assay (AID 1346985); also: nearly all actives have a fitted effect of over 40% in size; also: potency is read from the fitted curve at half-maximal effect
How it was run: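 DPX-2 cells (HepG2 co-transfected with a PXR response element and a CYP3A4-promoter luciferase construct) were seeded at 2,000 per well, rested 5 hr at 37C, then exposed to DMSO-dissolved compounds for 24 hr. Activation was read as luciferase luminescence.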

[14] = target: Progesterone receptor (Homo sapiens) (UniProt P06401); assay: qHTS assay to identify small molecule agonists of the progesterone receptor (PR) signaling pathway (AID 1346784; calls by dose curve; also: nearly all actives have a fitted effect of over 30% in size)
Chain of Progesterone receptor (Homo sapiens) (P06401 whole entry, looked up): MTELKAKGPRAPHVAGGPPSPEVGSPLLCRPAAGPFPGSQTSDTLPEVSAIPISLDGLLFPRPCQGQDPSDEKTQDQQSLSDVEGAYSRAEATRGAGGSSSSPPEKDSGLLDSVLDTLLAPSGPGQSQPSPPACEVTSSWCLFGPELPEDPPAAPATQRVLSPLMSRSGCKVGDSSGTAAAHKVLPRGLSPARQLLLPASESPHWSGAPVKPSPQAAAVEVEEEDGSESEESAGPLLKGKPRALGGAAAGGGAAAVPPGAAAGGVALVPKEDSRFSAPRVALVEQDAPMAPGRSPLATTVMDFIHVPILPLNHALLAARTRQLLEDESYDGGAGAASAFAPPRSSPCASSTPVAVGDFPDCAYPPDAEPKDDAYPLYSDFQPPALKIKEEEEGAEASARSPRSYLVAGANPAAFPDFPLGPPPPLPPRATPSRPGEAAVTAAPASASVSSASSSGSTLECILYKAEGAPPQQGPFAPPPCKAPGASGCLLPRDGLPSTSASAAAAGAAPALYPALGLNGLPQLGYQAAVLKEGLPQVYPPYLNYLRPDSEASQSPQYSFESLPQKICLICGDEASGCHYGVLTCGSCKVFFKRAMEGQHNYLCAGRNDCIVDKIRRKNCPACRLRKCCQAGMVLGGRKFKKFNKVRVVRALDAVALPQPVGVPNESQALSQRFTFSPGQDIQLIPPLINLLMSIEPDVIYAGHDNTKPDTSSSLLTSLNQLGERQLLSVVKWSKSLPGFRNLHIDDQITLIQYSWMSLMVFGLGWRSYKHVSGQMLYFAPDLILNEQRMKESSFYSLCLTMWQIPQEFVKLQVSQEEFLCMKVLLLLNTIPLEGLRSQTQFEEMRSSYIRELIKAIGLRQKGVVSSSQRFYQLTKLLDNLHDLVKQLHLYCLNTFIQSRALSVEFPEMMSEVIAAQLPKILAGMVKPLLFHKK
How it was run: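 PR-UAS-bla HEK 293T cells (beta-lactamase reporter under UAS) in 2% charcoal-stripped FBS, dosed with 23 nL compound after 6 hr, incubated 16hr at 37C. LiveBLAzer B/G FRET substrate added, fluorescence read after 2 hours.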

[15] = qHTS assay to identify small molecule antagonists of the progesterone receptor (PR) signaling pathway - cell viability counter screen (AID 1346798); also: nearly all actives have a fitted effect of over 50% in size; also: potency is read from the fitted curve at half-maximal effect
How it was run: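 PR-UAS-bla HEK293T cells, 3,000/well in 2% charcoal-stripped FBS medium, dosed with compounds plus R5020 agonist and incubated 16 h at 37C. Viability then measured in the same wells by CellTiter-Glo luminescence after 30 min at RT.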

[16] = qHTS assay to identify small molecule agonists of the progesterone receptor (PR) signaling pathway - cell viability counter screen (AID 1346799; calls by dose curve; also: nearly all actives have a fitted effect of over 45% in size)
How it was run: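 Counter screen in the PR-UAS-bla HEK293T wells (2% charcoal-stripped FBS, 16 h compound exposure at 37 C) after the bla read. CellTiter-Glo added, 30 min at room temperature, luminescence read as cell viability.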

[17] = Caspase-3/7 induction in HepG2 cells by small molecules, qHTS assay (AID 1346978); also: nearly all actives have a fitted effect of over 15% in size
How it was run: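 Wild-type HepG2 cells, 2,000/well, settled 5 hr at 37 C and 5% CO2, then compound-treated for 17 hr; caspase-3/7 activity read by luminescent Caspase-Glo 3/7 after 30 min at room temperature.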

[18] = target: Progesterone receptor (Homo sapiens) (UniProt P06401); assay: qHTS assay to identify small molecule antagonists of the progesterone receptor (PR) signaling pathway (AID 1346795; active = well fitted inhibition curve with a large enough effect in the signal ratio in the repeat runs, not every such curve was filed as active; the % refers to the signal ratio; also: potency is read from the fitted curve at half-maximal effect)
How it was run: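 PR-UAS-bla HEK293T cells with beta-lactamase reporter under UAS control, in 2% charcoal-stripped FBS, treated with compounds plus 1 nM promegestone (R5020, final) for 16 hr at 37C. Read-out: FRET beta-lactamase substrate fluorescence after 2 hr at room temperature.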

[19] = Caspase-3/7 induction in CHO-K1 cells by small molecules, qHTS cell viability counter screen (AID 1346979); also: nearly all actives have a fitted effect of over 35% in size
How it was run: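 Wild-type CHO-K1 cells (1,500/well) treated with compound after 5 h plating; after 16 h at 37C, viability read as CellTiter-Fluor fluorescence following 1 h reagent incubation, in the same wells as the caspase read.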

Structure (SMILES)	Potency [1]	Potency [2]	Potency [3]	outcome [4]	Potency [5]	Potency [6]	Potency [7]	Potency [8]	Potency [9]	Potency [10]	max activation [11]	Potency [12]	Potency [13]	Potency [14]	Potency [15]	Potency [16]	Potency [17]	Potency [18]	Potency [19]
CCC(COC(=O)c1cc(OC)c(OC)c(OC)c1)(c1ccccc1)N(C)C (stereo not given)	inactive	inactive	inactive	inactive	inactive	inactive	inactive	inactive	inactive	29.8 µM (active)	-1.12%	15.8 µM (active)	25.1 µM (active)	–	–	–	–	–	–
CC(O)(CS(=O)(=O)c1ccc(F)cc1)C(=O)Nc1ccc(C#N)c(C(F)(F)F)c1 (stereo not given)	inactive	inactive	inactive	inactive	inactive	inactive	inactive	inactive	inactive	31.8 µM (active)	–	inactive	inactive	inactive	inactive	inactive	inactive	–	–
O=C(C(Cl)(Cl)Cl)C(Cl)(Cl)Cl	–	inactive	inactive	inactive	inactive	inactive	inactive	inactive	inactive	inactive	–	–	–	inactive	inactive	inactive	inactive	inactive	–
Cc1ccc(-c2c(Cl)nc(C#N)n2S(=O)(=O)N(C)C)cc1	inactive	inactive	inactive	inactive	–	–	–	inactive	–	9.68 µM (active)	–	–	–	–	8.63 µM (active)	–	inactive	–	–
CO/C=C(/C(=O)OC)c1ccccc1COc1cccc(C(F)(F)F)n1	8.63 µM (active)	inactive	inactive	inactive	inactive	inactive	1.93 µM (active)	inactive	–	34.3 µM (active)	–	–	–	inactive	inactive	–	inactive	–	–
COC(=O)C(Br)CBr (stereo not given)	–	inactive	inactive	inactive	inactive	inactive	inactive	inactive	inactive	inactive	–	–	–	inactive	–	inactive	inactive	inactive	inactive
C[C@]12CC[C@H]3[C@@H](CCC4=CC(=O)CC[C@@H]43)[C@@H]1CC[C@@H]2OC(=O)CCC1CCCCC1	inactive	inactive	inactive	inactive	inactive	inactive	–	–	inactive	inactive	–	–	–	–	inactive	–	inactive	inactive	inactive
CCCCC(O)(Cn1cncn1)c1ccc(Cl)cc1Cl (stereo not given)	inactive	inactive	inactive	inactive	inactive	inactive	–	–	–	24.3 µM (active)	–	–	–	–	–	–	–	17.2 µM (active)	–
CN(N=O)c1ccc([N+](=O)[O-])cc1	–	inactive	inactive	inactive	inactive	inactive	inactive	–	inactive	inactive	–	–	–	inactive	inactive	inactive	–	inactive	inactive
CC(c1ccc(O)cc1)(c1ccc(O)cc1)c1ccc(O)cc1	inactive	inactive	inactive	inactive	–	–	–	inactive	–	68.6 µM (active)	–	–	–	–	–	–	inactive	19.3 µM (active)	–
COC(N)=O	inactive	inactive	inactive	inactive	inactive	inactive	inactive	inactive	–	inactive	–	–	–	inactive	43.3 µM (active)	–	inactive	–	inactive
N#Cc1cc(I)c(O)c(I)c1	48.6 µM (active)	inactive	inactive	inactive	inactive	inactive	–	inactive	–	54.5 µM (active)	–	–	–	inactive	–	–	inactive	–	–
O=C=Nc1ccc(Cl)cc1	inactive	inactive	inactive	inactive	inactive	inactive	inactive	inactive	inactive	1.54 µM (active)	–	–	–	–	–	–	inactive	–	inactive
CC(=O)c1cc2c(cc1C)C(C)(C)C(C)CC2(C)C (stereo not given)	inactive	inactive	inactive	inactive	inactive	inactive	inactive	–	inactive	–	–	–	–	inactive	inactive	–	–	–	–
O=NN1CCNCC1	inactive	inactive	inactive	inactive	–	–	inactive	inactive	inactive	inactive	–	–	–	inactive	inactive	inactive	inactive	–	–
